Activity calls are given as the source filed them. Unless noted, how the calls were made is not given here.

Here are results for five molecules from PubChem BioAssay.

The nature of test [1]: anti-His antibody binders, primary screen, artefact control for SMM control protein annotation, biochemical, small-molecule microarray, 635 nm fluorescence (AID 1128).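 Further: score merges feature fluorescence with signal-to-noise for each printed compound spot.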 The settings on record: anti-His Alexa647 antibody binding, higher = more signal.
Test [2] relates to Human papillomavirus type 1a E7 protein (residues 1-88). Kind of test: HPV1a E7 small-molecule binders, primary screen, biochemical, small-molecule microarray, residues 1-88, 635 nm (AID 1129). The settings on record: small-molecule microarray binding, fluorescence 635 nm; higher = more signal.
The target in test [3] is Focal adhesion kinase 1 (Homo sapiens) (UniProt Q05397). Kind of test: small-molecule microarray binders of FAK, primary screen, biochemical, 635/667 nm fluorescence, BSA, DTT (AID 1130).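 Further: composite of spot emission at 667 nm and signal to noise over triplicate slides.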 As to conditions: PTK2 binding, 635 nm fluorescence, higher = more signal.
Test [4] relates to Fibrinogen (Alexa647-labelled). Nature of the test: fibrinogen binders on compound microarrays, profiling panel, artefact control for SMM control-protein annotation, biochemical, small-molecule microarray, 635/667 nm fluorescence (AID 1131).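 Further: z-score merges 667 nm fluorescence with per-spot signal-to-noise over triplicate slides.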 As to conditions: fibrinogen-A647 binding fluorescence, higher = more signal.
Test [5] deals with Follistatin (Homo sapiens) (UniProt P19883). Nature of the test: follistatin binders on small-molecule microarrays, primary screen, biochemical, small-molecule microarray, 635/667 nm fluorescence (AID 1132). As to conditions: FST binding, 635 nm fluorescence, higher = more signal.
In test [6] the target is Fibroblast growth factor 2 (Homo sapiens) (UniProt P09038). Nature of the test: FGF2 binders on small-molecule microarrays, primary screen, biochemical, small-molecule microarray, 635/667 nm fluorescence (AID 1133). As to conditions: small-molecule microarray binding, FGF2, fluorescence 635/667; higher = more signal.
Test [7] can be described thus: mitochondrial membrane potential change in A549 cells, profiling panel, cell-based, JC-1 fluorescence, basal, 24 h, 100 nL (AID 1138).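 Further: A549 lung adenocarcinoma cells under basal conditions with no added stimulus; test concentration not given here.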 The settings on record: higher = more signal.
In the next test the test system is Lefty1. Nature of the test: Lefty1 binders on small-molecule microarrays, primary screen, biochemical, small-molecule microarray, 635/667 nm fluorescence (AID 1139). The settings on record: small-molecule microarray binding, fluorescence 635/667; higher = more signal.
Test [8] concerns wheat germ agglutinin (Triticum aestivum), Alexa647-labelled. Nature of the test: wheat germ agglutinin binders on compound microarrays, profiling panel, artefact control for SMM control-protein annotation, biochemical, small-molecule microarray, 635/667 nm fluorescence (AID 1140).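 Further: score merges 667 nm feature emission with signal to noise over triplicate slides.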 The settings on record: WGA-A647 binding, 635 nm fluorescence, higher = more signal.
Test [9] addresses Luciferin 4-monooxygenase (Photinus pyralis) (UniProt P08659). Nature of the test: firefly luciferase enzyme inhibitors, primary screen, biochemical, luminescence, purified enzyme, 2006 set (AID 1141).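 Further: cell-free assay with purified firefly luciferase at 100 ng per well in PBS; test concentration not given here.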 As to conditions: SteadyGlo luminescence, 30 min, higher = more signal, called active from +8 up or from −8 down.
The test system of test [10] is Wnt5a (protein binding on small-molecule microarray). Nature of the test: Wnt5a binders on small-molecule microarray, primary screen, biophysical, 635/667 nm fluorescence (AID 1142).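 Further: fluorescence read at 667 nm with signal to noise per printed feature.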 The settings on record: 635 nm fluorescence, higher = more signal.
A short description of test [11]: cell viability in Huh7 cells, primary screen, cytotoxicity control for HCV replication inhibitor project, CellTiter-Glo luminescence, basal, 48 h (AID 1143).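 Further: Huh7 hepatoma cells carrying a hepatitis C replication reporter with no stimulus; test concentration not given here.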 As to conditions: Huh7 HCV replicon, higher = more signal, called active from +8 up or from −8 down.
A short description of test [12]: P. aeruginosa biofilm formation inhibitors, primary screen, PAO1 strain, BacTiter-Glo luminescence, LB-PBS (AID 1144). As to conditions: 12 h, higher = more signal.
Test [13] in a line: CREB reporter modulators without forskolin, primary screen, cell-based, PC12, CRE-LacZ reporter, unstimulated (AID 1145). The settings on record: no forskolin, luminescence, 4.5 h, higher = more signal, called active from +8 up or from −8 down.
Test [14] in a line: CREB reporter modulators under forskolin, primary screen, cell-based, PC12, CRE-LacZ reporter, forskolin-stimulated (AID 1146).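 Further: PC12 cells with 6xCRE LacZ reporter stimulated by forskolin 10 µM; beta-galactosidase reporter signal reflecting CREB driven transcription.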 As to conditions: luminescence, 4.5 h, higher = more signal, called active from +8 up or from −8 down.
The target of test [15] is Streptavidin (Streptomyces avidinii) (UniProt P22629). Kind of test: streptavidin binders on small-molecule microarray, primary screen, artefact control for SMM compound annotation, biophysical, 635/667 nm fluorescence (AID 1147).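 Further: signal reflects streptavidin binding to arrayed compounds as a control protein.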 The settings on record: streptavidin binding, higher = more signal.
Test [16] in a line: small-molecule binders of probe aInhba, primary screen, biochemical, small-molecule microarray, 635/667 nm fluorescence (AID 1148).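 Further: score merges 667nm spot fluorescence with signal-to-noise for antibody binding to printed compounds.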 As to conditions: higher = more signal.
For test [17], the target named is Torsin-1A (Homo sapiens) (UniProt O14656). Kind of test: torsin A binders from cell lysate, primary screen, small-molecule microarray, wild-type, 635/667 nm (AID 1149). The settings on record: COS7 hTOR1A-WT lysate, 635 nm fluorescence, higher = more signal.
The target is the same in test [18]. Nature of the test: small-molecule binders of mutant TOR1A in lysate, primary screen, cell lysate, small-molecule microarray, COS7 lysate, 635/667 nm fluorescence (AID 1150).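 Further: score pools 667 nm emission and signal to noise measuring lysate protein binding.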 The settings on record: COS7 hTOR1A mutant lysate, 635 nm fluorescence, higher = more signal.
In test [19] the test system is Sonic hedgehog protein (Shh). Kind of test: small-molecule binders of Shh protein, primary screen, biochemical, small-molecule microarray, 635/667 nm fluorescence (AID 1151).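 Further: Shh protein binding to compounds spotted on small-molecule microarray slides; score combines spot fluorescence intensity with signal-to-noise across triplicate slides.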 As to conditions: small-molecule microarray binding, 635 nm fluorescence; higher = more signal.

Luciferin 4-monooxygenase (Photinus pyralis), sequence (P08659 whole entry, looked up): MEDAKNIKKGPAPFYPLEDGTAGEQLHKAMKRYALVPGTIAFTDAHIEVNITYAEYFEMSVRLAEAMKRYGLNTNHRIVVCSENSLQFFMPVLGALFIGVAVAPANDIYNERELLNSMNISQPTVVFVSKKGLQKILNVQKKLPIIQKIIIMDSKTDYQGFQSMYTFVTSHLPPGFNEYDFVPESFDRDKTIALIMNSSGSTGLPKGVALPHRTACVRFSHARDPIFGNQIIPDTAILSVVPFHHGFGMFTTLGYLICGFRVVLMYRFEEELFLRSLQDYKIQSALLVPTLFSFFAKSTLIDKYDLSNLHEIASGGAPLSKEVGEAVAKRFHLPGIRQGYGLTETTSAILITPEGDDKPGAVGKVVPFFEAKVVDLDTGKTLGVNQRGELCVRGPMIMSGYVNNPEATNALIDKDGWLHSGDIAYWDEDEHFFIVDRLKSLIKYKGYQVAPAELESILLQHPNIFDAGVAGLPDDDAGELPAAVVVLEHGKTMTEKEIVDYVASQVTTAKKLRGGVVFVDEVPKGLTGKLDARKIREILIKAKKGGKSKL
Follistatin (Homo sapiens), sequence (P19883 whole entry, looked up): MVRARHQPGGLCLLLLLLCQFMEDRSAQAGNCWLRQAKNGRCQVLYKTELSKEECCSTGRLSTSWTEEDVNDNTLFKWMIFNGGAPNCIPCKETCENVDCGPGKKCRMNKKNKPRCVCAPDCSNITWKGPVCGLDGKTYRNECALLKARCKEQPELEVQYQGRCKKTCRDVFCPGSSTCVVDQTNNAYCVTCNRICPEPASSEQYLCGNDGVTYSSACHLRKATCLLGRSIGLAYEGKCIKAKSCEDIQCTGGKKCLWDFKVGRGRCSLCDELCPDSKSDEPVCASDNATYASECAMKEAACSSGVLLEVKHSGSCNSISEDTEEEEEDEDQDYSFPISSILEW
Fibroblast growth factor 2 (Homo sapiens), sequence (P09038 whole entry, looked up): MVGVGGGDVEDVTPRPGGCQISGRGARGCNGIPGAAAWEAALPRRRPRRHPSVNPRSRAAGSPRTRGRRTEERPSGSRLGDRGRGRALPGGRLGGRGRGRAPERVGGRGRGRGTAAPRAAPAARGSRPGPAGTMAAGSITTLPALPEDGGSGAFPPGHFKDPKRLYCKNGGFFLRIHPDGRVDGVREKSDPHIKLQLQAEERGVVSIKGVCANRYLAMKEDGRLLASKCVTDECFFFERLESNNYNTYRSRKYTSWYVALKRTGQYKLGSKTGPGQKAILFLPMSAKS
Torsin-1A (Homo sapiens), sequence (O14656 whole entry, looked up): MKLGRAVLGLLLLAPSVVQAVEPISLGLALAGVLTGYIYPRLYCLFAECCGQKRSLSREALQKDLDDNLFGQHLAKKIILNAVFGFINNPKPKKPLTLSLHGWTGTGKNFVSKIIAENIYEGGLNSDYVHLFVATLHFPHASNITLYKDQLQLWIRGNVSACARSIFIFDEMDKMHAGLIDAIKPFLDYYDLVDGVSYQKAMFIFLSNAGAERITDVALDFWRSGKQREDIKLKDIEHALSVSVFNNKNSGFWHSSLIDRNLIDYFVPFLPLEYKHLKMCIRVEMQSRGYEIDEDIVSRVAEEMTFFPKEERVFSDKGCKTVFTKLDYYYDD
Streptavidin (Streptomyces avidinii), sequence (P22629 whole entry, looked up): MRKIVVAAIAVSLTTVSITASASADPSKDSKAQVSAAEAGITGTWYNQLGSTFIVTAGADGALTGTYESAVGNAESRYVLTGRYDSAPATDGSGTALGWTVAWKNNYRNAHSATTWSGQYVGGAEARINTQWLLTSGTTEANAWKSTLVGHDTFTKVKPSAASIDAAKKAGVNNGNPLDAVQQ
Focal adhesion kinase 1 (Homo sapiens), sequence (Q05397 whole entry, looked up): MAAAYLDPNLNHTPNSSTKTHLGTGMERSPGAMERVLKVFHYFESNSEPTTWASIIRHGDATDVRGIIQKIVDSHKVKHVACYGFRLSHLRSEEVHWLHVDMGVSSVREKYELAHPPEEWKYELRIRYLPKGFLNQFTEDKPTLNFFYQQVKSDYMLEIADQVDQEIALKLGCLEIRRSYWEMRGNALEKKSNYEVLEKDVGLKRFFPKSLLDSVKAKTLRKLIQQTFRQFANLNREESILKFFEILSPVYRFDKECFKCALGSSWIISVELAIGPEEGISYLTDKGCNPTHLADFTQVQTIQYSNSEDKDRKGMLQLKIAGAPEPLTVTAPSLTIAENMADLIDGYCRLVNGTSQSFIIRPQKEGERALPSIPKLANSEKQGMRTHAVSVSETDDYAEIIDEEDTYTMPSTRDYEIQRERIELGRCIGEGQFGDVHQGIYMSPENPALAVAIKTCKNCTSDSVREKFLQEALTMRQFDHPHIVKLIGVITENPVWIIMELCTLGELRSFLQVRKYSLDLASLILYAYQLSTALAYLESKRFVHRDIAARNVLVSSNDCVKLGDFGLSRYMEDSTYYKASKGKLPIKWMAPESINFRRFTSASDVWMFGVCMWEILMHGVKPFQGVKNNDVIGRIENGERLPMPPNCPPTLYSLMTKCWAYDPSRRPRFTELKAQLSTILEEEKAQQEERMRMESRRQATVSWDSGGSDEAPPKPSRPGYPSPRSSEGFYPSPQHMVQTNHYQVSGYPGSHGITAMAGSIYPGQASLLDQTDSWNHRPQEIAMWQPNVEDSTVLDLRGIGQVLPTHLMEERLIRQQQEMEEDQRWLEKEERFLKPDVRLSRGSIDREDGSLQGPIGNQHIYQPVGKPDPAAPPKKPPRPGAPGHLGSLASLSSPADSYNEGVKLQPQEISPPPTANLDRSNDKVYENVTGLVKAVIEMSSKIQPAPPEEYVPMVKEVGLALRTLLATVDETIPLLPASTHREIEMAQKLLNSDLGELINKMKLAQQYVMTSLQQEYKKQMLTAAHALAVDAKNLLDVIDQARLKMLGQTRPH

Turning to `CCOC(=O)C[C@H]1[C@H](OC(=O)c2ccc(C(=O)c3ccccc3)cc2)[C@@H](NC(=O)c2ccc3ccccc3n2)c2cc(OCCCO)ccc2N1C(=O)c1ccc2ccccc2n1`, the composite z-score is -0.0631 in test [1]; 1.06 in [2]; -0.0481 in test [3]; 0.887 in [4]; 0.37 in test [5]; 0.146 in [6]. Further, the composite z-score worked out at 0.105 with Lefty1; 0.515 in test [8]; 0.211 in [10]; 0.47 in test [15]; 0.0778 in test [16]; 0.323 in the test with Torsin-1A (Homo sapiens) [17]. The composite z-score with Torsin-1A (Homo sapiens) [18] was 0.134; in test [19] it was -0.0692. In addition, the z-score was 1.5 in test [7]; -0.857 (inactive) in [9]; 0.0729 (inactive) in test [11]; -0.754 (inactive) in [12]; 2.05 (inactive) in test [13]; -1.22 (inactive) in [14].
With `C=CCC(OC(C)=O)[C@@H]1[C@@H](N(Cc2cc3ccccc3o2)C(=O)c2ccc(-c3ccccc3)cc2)c2cc(OCCCO)ccc2N1C(=O)Cc1ccc2ccccc2c1` (stereo not given in full), the composite z-score in test [1] is 0.708; in test [2], -0.321; in test [3] it was -0.0252; in test [4] it was 0.186; in test [5], 0.386; in [6], -0.0741. The composite z-score with Lefty1 was -0.0934; in [8], 0.34; in test [10], -0.172; in test [15], 0.0693; in test [16] it was 0.0963; with Torsin-1A (Homo sapiens) [17], -0.635. The composite z-score with Torsin-1A (Homo sapiens) [18] is -0.0864; in test [19], -0.076. In addition, the z-score in [7] is 1.33; in [9] it was -0.729 (inactive); in [11], 0.0758 (inactive); in test [12], 0.19 (inactive); in [13], 1.85 (inactive); in test [14] it was 0.874 (inactive).
In the case of `CC(C)C(CO)N1C(=O)[C@@H]2[C@H]3C(=O)OCC=C[C@H]3OC23C=CCN(c2ccc4ccccc4c2)C(=O)[C@@H]13` (stereo not given in full), the composite z-score is -0.151 in [1]; -1.29 in test [2]; -0.493 in test [3]; -0.581 in [4]; -0.851 in [5]; -1.18 in test [6]. For the same molecule, the composite z-score with Lefty1 was -0.842; in test [8], -0.328; in test [10] it was -0.0522; in test [15] it was -0.818; in test [16] it was -0.179; with Torsin-1A (Homo sapiens) [17] it was -0.905. In addition, the composite z-score with Torsin-1A (Homo sapiens) [18] was -2.07; in test [19] it was -0.506. The z-score was 0.742 in test [7]; -0.194 (inactive) in test [9]; -0.372 (inactive) in [11]; 2.05 (inactive) in test [12]; 0.732 (inactive) in [13]; 0.755 (inactive) in test [14].
Consider `CCN(CC)c1ccc(N2CC=CC34O[C@@H]5/C=C\CCC(C)OC(=O)C5[C@H]3C(=O)N(CCCCCCO)[C@@H]4C2=O)cc1` (stereo not given in full), for which the composite z-score was 0.0517 in test [1]; -0.089 in test [2]; -0.182 in test [3]; -1.59 in [4]; -0.371 in test [5]; -0.361 in [6]. In addition, the composite z-score was -0.652 with Lefty1; 0.524 in [8]; -0.449 in test [10]; -0.629 in test [15]; -0.359 in [16]; 0.84 with Torsin-1A (Homo sapiens) [17]. Besides, the composite z-score in the test with Torsin-1A (Homo sapiens) [18] was 0.0844; in test [19] it was -0.166. Besides, the z-score in test [7] was 0.905; in test [9], -1.59 (inactive); in test [11], -0.406 (inactive); in [12] it was 0.398 (inactive); in test [13], 0.886 (inactive); in [14], 0.57 (inactive).
Turning to `CCCNC(=O)[C@@]1(C)c2ccccc2C(=O)N(C(C)C)[C@H]1c1ccc(CO)cc1`, the composite z-score was -0.853 in [1]; -0.54 in test [2]; 0.198 in test [3]; -0.879 in test [4]; -0.127 in test [5]; -0.343 in test [6]. In addition, the composite z-score was -1.38 in the test on Lefty1; -0.867 in test [8]; 0.182 in test [10]; -0.586 in test [15]; -0.0791 in test [16]; 0.398 in the test with Torsin-1A (Homo sapiens) [17]. For the same molecule, the figures for the composite z-score (with Torsin-1A (Homo sapiens) [18]; in [19]) were -0.435 and -0.946, respectively. Also, the z-score in [7] is -0.809; in test [9], 0.33 (inactive); in test [11], -4.29 (inactive); in [12] it was -0.744 (inactive); in [13] it was 0.0279 (inactive); in [14], 0.155 (inactive).
